# Bioassay records: PubChem, National Center for Advancing Translational Sciences (NCATS)
# Pf growth 96h: P. falciparum growth inhibition at 96 hours; P. falciparum luciferase reporter growth, 96 h; Potency, µM (highest dose often 28.7 µM), usual class: inhibitors; AID 504834; 320,000 tested, 6.9% active
#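 Two-generation exposure (96 h) targets delayed-death phenotype. Reporter parasites carrying integrated firefly luciferase, in red cells at 2% hematocrit and 0.05% parasitemia final, kept at 37 C, 5% CO2; luminescence loss indicates inhibition.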
# Pf growth 48h: P. falciparum growth inhibition at 48 hours (one generation); Potency, µM (series often up to 28.7 µM), most hits filed as inhibitors; P. falciparum luciferase growth in erythrocytes, 48 h; 310,000 tested, 5.9% active
#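 A one-generation exposure of luciferase-tagged malaria parasites in RPMI 1640/Albumax erythrocyte culture, 37 C and 5% CO2. Inhibition is inferred from decreased luminescence after adding detection reagent.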
# Cycloheximide cs: counter-screen for Shiga toxin inhibitors: cycloheximide protein synthesis inhibition; cell reporter, cycloheximide protein synthesis inhibition counterscreen; max response, %; 300,000 tested, 12% active; AID 2314; in the data active means max response mostly above about 13%, no sharp cut-off; inactive means mostly below about 14%; further: read at 38.3 µM for the half of the compounds with a filed dose
# Shiga toxin inh: inhibitors of Shiga toxin in Vero cells | Vero cells, Shiga toxin protein synthesis inhibition reporter | inhibition, % at 38.7 µM | 290,000 tested, 9.2% active; in the data active means inhibition mostly above about 28%, no sharp cut-off; inactive means mostly below about 43%
# AMA1-RON2 inh: disrupts binding of P. falciparum AMA1 to RON2; AlphaScreen AMA1-biotinylated RON2 peptide binding; Potency, µM (series often up to 58.2 µM), usual class: inhibitors; 360,000 tested, 0.2% active; AID 720542; further: nearly all actives have a fitted effect of over 45% in size
#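 AMA1 (3D7) with his tag at 25 nM final met compounds first, then biotinylated RON2 peptide at 25 nM; detection used donor plus acceptor beads, 10 µg/mL apiece, read by AlphaScreen after 30 min at room temperature.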
# HCV inhibitor: inhibitors of hepatitis C virus infection | 340,000 tested, 3.4% active | Potency, µM (titrated, usually from 41.8 µM), usual class: inhibitors | Huh7.5.1 HCVcc-Cre infection, luciferase reporter, 44 h
#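 Reporter virus HCVcc-Cre (~0.5 moi) infects cells exposed to compound; seeding density 1,000 cells/well with 4 h settling beforehand. Luminescence, 15 sec read, taken 44 h post-infection following a 15 min RT substrate incubation.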
# Numbers stand for hits; . = inactive; ? = inconclusive; / = no result shown; [ ] = another dose, or the depositor's remark. The list is not random: actives were taken first. Their share in the collection is about 21%. Unless noted, the call rests on the fitted dose curve; in most records, active means well fitted curve in the direction sought with a large enough effect; inconclusive means small, poorly fitted or top-dose-only effect, or another doubt; inactive means no such curve, though single readings can be large; an effect the other way counts as inactive or inconclusive.
SMILES,Pf growth 96h,Pf growth 48h,Cycloheximide cs,Shiga toxin inh,AMA1-RON2 inh,HCV inhibitor
COc1ccc(C(=O)Nc2ccc(NC(=O)c3ccccc3OC)nc2)cc1,.,.,.,.,.,?
CCc1c(N)nc(N)nc1Nc1ccc(C)c(C)c1,/,/,/,/,.,.
COc1ccc(C(=O)/C=C/Nc2cc(C)on2)c(OC)c1,.,.,25.3,.,.,?
N#Cc1cc(-c2ccccc2)nn1-c1ccccc1,.,.,.,.,.,?
COc1ccc(CCN2C(=S)N(c3ccc(Cl)cc3)C(=O)C2CC(N)=O)cc1OC (stereo unspecified),12µM,10µM,.,.,.,?
CCOC(=O)C1(C)CCN1C(=O)c1ccc(SC(F)(F)F)cc1 (stereo unspecified),/,/,/,/,.,/
N=C1S/C(=C\c2ccco2)C(=O)N1c1ccc2c(c1)OCO2,?,?,33,74,.,?
CC1CCN(S(=O)(=O)c2ccc3c(c2)NC(=O)CS3)CC1,.,.,.,.,.,.
COc1ccc(C2c3c(ccc4ccccc34)Oc3ncn4nc(-c5ccco5)nc4c32)cc1 (stereo unspecified),3.7µM,?,.,.,.,?
O=C1NC(c2ccccc2)=C(c2nc3ccccc3s2)C(c2ccc(O)cc2)N1 (stereo unspecified),7.4µM,2.1µM,.,.,.,/
CCC(C)c1ccccc1NC(=O)CN1CCN(C/C=C/c2ccccc2)CC1 (stereo unspecified),13µM,?,.,.,.,.
Cc1ccc(OCCCC(=O)Nc2cc(S(=O)(=O)N3CCOCC3)ccc2N2CCOCC2)cc1,.,10.4µM,/,/,.,.
Cc1cc(C)c(C)c(S(=O)(=O)Nc2ccccc2N2CCOCC2)c1C,/,/,/,/,.,?
O=C(O)CCCC(=O)Nc1cc([N+](=O)[O-])ccc1O,13µM,.,.,.,.,.
Cc1c(S(=O)(=O)N2CCN(C(c3ccccc3)c3ccccc3)CC2)c(=O)n(C)c(=O)n1C,2.3µM,1.7µM,.,.,.,.
O=C(C/C=N/OCc1ccc(Cl)cc1Cl)c1ccccc1,.,?,20,.,.,.
Cc1nc2ccc(NC(=O)NCCO)cc2s1,.,.,20.3,.,.,.
CCN1CCN(CCc2nc3cc(NC(=O)COc4ccc(Cl)cc4)ccc3n2C)CC1,6.57µM,5.22µM,.,.,.,?
COc1ccc(NC(=O)C2c3ccccc3OCC(=O)N2Cc2cccnc2)cc1 (stereo unspecified),/,/,/,/,.,/
COc1ccccc1-c1nnc(Nc2nc3c(OC)cccc3s2)o1,?,?,.,45.1,.,?
Cc1ccc2nc(SCC(=O)N3CCCc4ccccc43)nc(=O)n2c1,/,/,/,/,.,.
O=C(COc1coc(CN2CCN(c3ccccc3F)CC2)cc1=O)Nc1ccccc1,.,.,/,/,.,?
CC1CCCC(NC(=S)Nc2cccc(S(=O)(=O)N(C)C)c2)C1C (stereo unspecified),.,?,.,.,.,.
N#CC1(Nc2cccc(Cl)c2)CCCC1,/,/,/,/,.,.
c1ccc2c(c1)nc(Nc1ccc3c(c1)OCO3)c1nnnn12,.,10.4µM,39.1,129.5,.,.
SMILES,Pf growth 96h,Pf growth 48h,Cycloheximide cs,Shiga toxin inh,AMA1-RON2 inh,HCV inhibitor
COc1ccc(OC)c(C2N(c3ccc(Cl)cc3)C(=O)C3CCCN32)c1 (stereo unspecified),9.3µM,.,.,.,.,.
C[C@@H]1CN([C@H](C)CO)C(=O)CCCn2nncc2CO[C@H]1CN(C)Cc1ccccc1,/,/,/,/,.,/
CCN(Cc1ccccc1)c1ccc(/C=N/NS(=O)(=O)c2ccc(C)c([N+](=O)[O-])c2)cc1,.,.,.,.,.,.
O=C1N(Cc2cccc(Cl)c2)C[C@@H]2C[C@@H](c3cccn3-c3cccnc3)N3CCC[C@@]123,.,9.28µM,.,.,.,10µM
CCCCN1C(=O)C(CC(=O)NCCCN(C)C)CC(C(=O)N2CCOCC2)=C1C (stereo unspecified),/,/,/,/,.,/
Cn1nc(-c2ccc(OCC(=O)Nc3cccnc3)cc2)c2ccccc2c1=O,.,?,.,.,.,?
C=CCn1c(SCc2ccc(C(=O)Nc3ccccc3)cc2)nnc1-c1ccccc1,.,.,19,.,.,?
CC(=O)Nc1ccc2c(c1)OCCOCCOc1cc(NC(C)=O)ccc1OCCOCCOCCO2,.,?,.,.,/,/
COc1cccc(OC)c1C(=O)Nc1cc2c(cc1N1CCOCC1)n(C)c(=O)n2C,?,8.3µM,.,.,.,.
CC1(c2ccc(C#N)cc2)NC(=O)N(CC(=O)Nc2cc(S(=O)(=O)N3CCOCC3)ccc2Cl)C1=O (stereo unspecified),?,?,.,.,.,.
COc1ccc2nc(C)cc(Nc3ccccc3OC)c2c1,/,/,/,/,.,/
CCCN(CC(=O)Nc1ccccc1C)C(=O)c1ccc(NC2CC2)c([N+](=O)[O-])c1,.,?,/,/,.,.
CC(C)c1ccc(NC(=O)C2CC2c2ccccc2)cc1 (stereo unspecified),?,.,18,.,.,.
CN(C)S(=O)(=O)c1cccc(NC(=O)/C=C/c2ccc(S(=O)(=O)N3CCOCC3)cc2)c1,?,8.3µM,/,/,.,?
CCN1C(=O)[C@@H]2[C@H](C1=O)[C@@H]1C(=O)Nc3ccccc3C(=O)N1[C@@H]2c1cccc(Cl)c1,.,.,.,.,.,.
Cc1cc2oc(C(=O)Nc3ccc(S(=O)(=O)Nc4nccs4)cc3)cc(=O)c2cc1Cl,13µM,.,.,.,.,.
CCCCOc1ccc(CSc2nncn2N)cc1,/,.,31,65,.,.
O=C(NCc1ccccn1)c1ccc(Cl)cc1Cl,/,.,28,51,.,.
O=c1[nH]nnc2c1ncn2C1OC(CO)C(O)C1O (stereo unspecified),/,/,/,/,.,/
O=C(COc1ccc([N+](=O)[O-])cc1)N1CCN(c2nnc(-c3ccccc3)c3ccccc23)CC1,.,.,.,.,.,13µM
CNC(=O)c1cc2cc(OC)ccc2oc1=N,.,.,.,.,.,.
COc1ccc(OC)c(C(=O)N2CCC(n3nccc3NC(=O)CC(C)C)CC2)c1,.,.,.,.,.,.
O=C(CCN1C(=O)c2ccccc2S1(=O)=O)Nc1nc2c(s1)CCCC2,.[5.75 µM],.,18,122,.,.
CC(C)CCNC(=O)c1cc2c(s1)-c1ccccc1S(=O)(=O)C2,.,.,16,.,.,.
CCOc1ccc(CCNC(=O)CCn2ccc3cc(S(=O)(=O)N4CCCC4)ccc32)cc1,?,?,.,.,.,12.6µM
SMILES,Pf growth 96h,Pf growth 48h,Cycloheximide cs,Shiga toxin inh,AMA1-RON2 inh,HCV inhibitor
Cc1c(CC(=O)N[C@H](C(=O)O)C(C)C)c(=O)oc2cc3c(cc12)CCC(C)(C)O3,.,.,66.5,97.9,.,.
c1ccc(-n2cnc3ccccc32)cc1,.,.,.,.,.,.
COc1ccccc1NC(=O)C(=O)c1cn(CC(=O)N2CCOCC2)c2ccccc12,.,.,12.2,34.7,.,.
CCOc1cc(CN2CCN(S(=O)(=O)Cc3ccccc3)CC2)ccc1OC,.,.,.,.,.,?
COc1ccc(Br)cc1C(=O)Nc1cccc(-c2nnc(-c3ccco3)o2)c1,/,/,/,/,.,?
Nc1nc(O)c(N=Nc2ccc(S(N)(=O)=O)cc2)c(=O)[nH]1,.,.,.,.,.,.
O=C(c1ccc(Cl)s1)N1CCN(c2ccccc2)CC1,?,.,17,28,.,?
Cc1cc(NC(=O)CSc2nc(C(C)C)nc3c2c(=O)n(C)c(=O)n3C)no1,?,?,.,.,.,.
